Sampled rows, rich in hits. Any-hit rate of the full collection: about 11%.
Tau fibril ThT = inhibitors of human tau fibril formation, thioflavin T binding | 2.1% of 270,000 active | P10636 | recombinant tau K18 P301L, heparin-induced fibrillization, ThT fluorescence | Potency, µM (titrated, usually from 57.4 µM), actives largely listed as inhibitors; further: nearly all actives have a fitted effect of over 55% in size
Target sequence (P10636 561-689 P618L limits assumed): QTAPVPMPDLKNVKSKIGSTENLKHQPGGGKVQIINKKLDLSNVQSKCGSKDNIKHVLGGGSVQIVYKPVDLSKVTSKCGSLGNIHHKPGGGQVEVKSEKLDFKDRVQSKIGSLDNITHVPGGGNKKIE
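Using a mix of unlabeled (15 uM) and Alexa 594-labeled (0.24 uM) tau K18 P301L, heparin-triggered fibrillization over 6 hr at 37 C was scored by ThT fluorescence.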
Tau FP inhib = tau fibrillization inhibition (FP); P10636; K18 P301L tau heparin fibrillization, Alexa594 FP, 6 h; Potency, µM (doses to about 57.7 µM), most hits filed as inhibitors; AID 1468; 0.39% of 280,000 active; further: nearly all actives have a fitted effect of over 55% in size
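Recombinant K18 P301L […], labeled with Alexa 594 at 0.24 uM over 15 uM unlabeled; heparin inducer 20 uM final; 37 C, 6 hr; FP endpoint.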
G9a block = inhibitors of human histone lysine methyltransferase G9a | G9a H3K9 monomethylation, AlphaScreen, 2 h | Potency, µM (titrated, usually from 102 µM), actives largely listed as inhibitors | Q96KQ7 | 8.8% of 350,000 active; further: nearly all actives have a fitted effect of over 75% in size
Target sequence (Q96KQ7 913-1193 limits assumed): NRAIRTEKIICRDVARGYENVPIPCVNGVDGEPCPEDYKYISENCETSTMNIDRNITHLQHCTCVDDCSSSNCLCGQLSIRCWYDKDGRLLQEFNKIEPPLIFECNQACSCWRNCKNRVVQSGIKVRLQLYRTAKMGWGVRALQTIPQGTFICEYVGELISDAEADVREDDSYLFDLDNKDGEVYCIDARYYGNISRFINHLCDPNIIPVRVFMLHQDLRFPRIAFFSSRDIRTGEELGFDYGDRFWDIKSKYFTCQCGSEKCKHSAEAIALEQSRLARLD
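Chemiluminescent proximity detection of H3K9 monomethylation, read after 10 min bead incubation in the dark. Reaction: 20 nM G9a, 500 nM biotin-H3K9 peptide, 20 uM SAM cofactor, 2 h, room temperature, following 15 min enzyme-compound preincubation.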
Coupling enz = inhibits coupling enzyme system, counter-screen for aldolase hits; activity change, negative = inhibition, % at 58.2 µM, hits read low; coupling enzyme system counterscreen, AmpLite Red fluorescence; 0.67% of 290,000 active; in the data active means activity change below about -30%
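Counterscreen of the coupled detection system alone, without aldolase: glyceraldehyde-3-phosphate coupling enzymes plus AmpLite Red readout. Compounds at 57.5 uM final, 10 min RT preincubation, 20 min RT reaction, fluorescence 525/598 nm.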
Tau fluor counter = counter-screen for tau fibril formation inhibitors; tau K18 P301L (four-repeat tau fragment) Alexa594 fluorescence, heparin fibrillization; Potency, µM (highest dose often 57.7 µM); 0.93% of 280,000 active; AID 1463; further: nearly all actives have a fitted effect of over 55% in size
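Human K18 P301L tau (15 uM unlabeled plus 0.24 uM Alexa 594-labeled, final) in 100 mM sodium acetate pH 7 was mixed with compound and 20 uM heparin and incubated 6 hr at 37 C.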
Sfp inh = Sfp phosphopantetheinyl transferase inhibition. Q9F4F7. Biochemical Sfp PPTase activity, qHTS. Potency, µM, hits mostly inhibitors. 3.5% of 310,000 active. AID 1490;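 further: the enzyme is Sfp with the accession as filed and its product quenches rhodamine fluorescence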
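Fluorescence-quenching assay with 15 nM Sfp, 5 uM rhodamine-CoA and 12.5 uM BHQ-2-labelled ybbR peptide in pH 7.6 Hepes/MgCl2 buffer. Enzyme was pre-incubated with compound for 15 min at room temperature. Rate was taken from the 30-min fluorescence change (525/598 nm).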
Numbers stand for hits; - = inactive; ? = inconclusive; . = no result shown; [ ] = dose if it differs, or a comment. Unless noted, the call rests on the fitted dose curve; in most records, active means well fitted curve in the direction sought with a large enough effect; inconclusive means small, poorly fitted or top-dose-only effect, or another doubt; inactive means no such curve, though single readings can be large; an effect the other way counts as inactive or inconclusive.

SMILES	Tau fibril ThT	Tau FP inhib	G9a block	Coupling enz	Tau fluor counter	Sfp inh
CCN(CC)CCNC(=O)c1ccc2c(=O)n3nc(Nc4ccccc4)sc3nc2c1	?	-	-	.	-	.
COc1cc(OC)c(NC(=O)CC(=O)Nc2cc(Cl)c(OC)cc2OC)cc1Cl	.	.	-[0.501 µM]	-	.	-
Cn1c(=O)[nH]c(=O)c2c1nc([N+](=O)[O-])n2Cc1ccccc1	?	?	-	-45	-	-
COc1ccc(C2=C(C)C(=O)N(Cc3ccc(C(=O)NCc4cccc(C)c4)cc3)S2(=O)=O)cc1	-	-	-	.	-	.
COc1ncc2nc(-c3ccc(Cl)cc3)c(=O)n(Cc3cccs3)c2n1	.	.	-[0.501 µM]	-	.	-
O=C(CNc1cccc(S(=O)(=O)N2CCCC2)c1)Nc1ccc(C(F)(F)F)cc1	.	.	-	.	.	.
O=C(Nc1ccc(-c2nc3ccccc3o2)c(O)c1)c1cc(-n2cnnc2)ccc1Cl	-	-	-[12.7 µM]	-	-	-
O=c1/c(=C/c2ccco2)sc2n1CN(c1ccccc1)CN=2	-	-	12.6µM	-	-	-
COc1ccc(N=C2SC(CC(=O)Nc3ccccc3)C(=O)N2Cc2ccccn2)cc1 (stereo not drawn)	-	-	50µM	-	?	-
COc1ccc(Nc2nc(-c3c(C)nc4ncccn34)cs2)cc1	8.91µM	-	17.8µM	-	?	17.8µM
COc1cccc(NC(=O)NC2(C(F)(F)F)Oc3ccccc3O2)c1	?	-	3.55µM	-	17.8µM[quencher]	-
CS/C(N)=N/N=C/c1c(O)ccc2ccccc12	?	-	11µM	-	?	-
COC(=O)c1c(C)[nH]c(O)c1C=Nc1ccc(C(C)C)cc1	?	-	?	-	-	-
S=c1[nH]nc([C@@H]2C[C@H]2c2ccccc2)n1-c1ccccc1	-	-	2µM	-	-	-
C=CCNc1nnc(SC2CC(=O)N(c3ccc(OCCC)cc3)C2=O)s1 (stereo not drawn)	?	-	8.9µM	-	-	50µM
COc1ccccc1C1CC(c2cccs2)=NN1C(=O)CCC(=O)O (stereo not drawn)	.	.	-	-	.	-
CCOC(=O)c1sc2ncnc(N3CCN(c4ccc(OC)cc4)CC3)c2c1C	?	?	13µM	-	?	?
CCOc1ccc(-c2nc(C#N)c(N3CCN(Cc4ccccc4)CC3)o2)cc1	-	-	10µM	-	-	-
COc1ccc(NC2CCCCC2NS(=O)(=O)c2ccc(C)cc2)cc1 (stereo not drawn)	.	.	14µM	.	.	-
COc1ccc2c(c1)OC/C(=C/c1ccc(OC)c(OC)c1)C2=O	11.2µM	-	.	-	?	?
O=[N+]([O-])c1cccc(/C=C/c2nc(C=Nc3ccc4ccccc4c3)c(O)o2)c1	2µM	-	-	-	-	-
CCN(CC)c1ccc(/C=C/c2cccc[n+]2C)c(OC)c1	.	.	35.5µM	-	.	-
CCCc1cc(=O)[nH]c(SCC(=O)Nc2sc3c(c2C#N)CCC(C)C3)n1 (stereo not drawn)	?	-	50µM	-	-	-
CO[C@@H]1/C=C\CC(=O)N2CCC[C@@H]2C(=O)OC[C@@H](C)C(=O)OC[C@H]1C	-[11.5 µM]	-[11.6 µM]	.	-	-[11.6 µM]	-
COc1ccc(NC(=S)N(Cc2ccc(N(C)C)cc2)Cc2ccco2)cc1	-	-	?	-	-	-
SMILES	Tau fibril ThT	Tau FP inhib	G9a block	Coupling enz	Tau fluor counter	Sfp inh
Cc1ccc(NCCc2ccc(C)nc2)cc1	-	-	50µM	-	-	-
Cc1cc(C)c(NC(=O)CCCSc2nnc(N)s2)c(C)c1	-	-	50.1µM	-	-	-
Cc1ccsc1C1Nc2ccc3ncccc3c2C2=C1C(=O)CC(C)(C)C2 (stereo not drawn)	-	-	-	-31	-	-
O=C(c1cccnc1)N1CCN(c2ccc3ccccc3n2)CC1	-	-	-	-	-	-
N#Cc1ccsc1NC(=O)CCS(=O)(=O)c1ccccc1	.	.	45µM	.	.	-
C#CCCCCCCC#CCN(C)C	-	-	28µM	-	-	-
Cc1nc2ncnn2c(N2CCN(C(c3ccccc3)c3ccccc3)CC2)c1C	-	-	?	-	-	79.4µM
COc1cc(NC(=O)CCc2c(C)nn(-c3ccc4nnc(C)n4n3)c2C)cc(OC)c1OC	-	-	-	.	-	.
CCOc1ccccc1CN(Cc1ccco1)S(=O)(=O)c1ccc(-n2cnnn2)c(OC)c1	?	-	8.9µM	-	-	-
CCCCNC(=S)NNC(=O)c1cc(-c2cccnc2)nc2ccccc12	.	.	79.4µM	-	.	-
O=C(Nc1ccc(N2CCOCC2)cc1)NC1CCCCC1	-	-	?	-	-	-
Cc1cc(-c2n[nH]c(=S)n2/N=C/C=C/c2ccccc2)n[nH]1	?	-	1.41µM	-	-	-
O=C(c1cccc(C(F)(F)F)c1)c1c[nH]c(C(=O)NCC2CCCO2)c1 (stereo not drawn)	-	-	-	-	-	-
Cc1ccc(CCC(=O)Nc2nccs2)o1	-	-	-	-	-	79µM
NC(=O)[C@@H]1CCCNc2c(I)cc([N+](=O)[O-])cc2C(=O)N[C@@H](CCCN=C(N)N)C(=O)N[C@@H](CCCN=C(N)N)C(=O)N1	28.2µM	-	14.1µM	-	?	-
CCOC(=O)c1noc2ncnc(N3CCN(c4cccc(C(F)(F)F)c4)CC3)c12	-	-	-	.	-	.
COC(=O)[C@H](COC(C)(C)C)NC(=O)O[C@@H]1C(=O)c2cc(OC)ccc2O[C@H]1c1cccc(OC)c1	-	-	.	-	-	-
O=C(Nc1nnc(-c2ccco2)o1)c1ccc(Cl)s1	.	.	79.4µM	.	.	-
Cc1cc(C)nc(Sc2nc(Cl)nc(N(c3ccccc3)c3ccccc3)n2)n1	?	?	?	-	-	25.1µM
CCCN(CCC)CCN1C(=O)C2C(C(=O)Nc3cccc(SC)c3)C3C=CC2(O3)C1C(=O)NC1CCCCC1 (stereo not drawn)	.	.	?	-	.	-
CCc1ccc(S(=O)(=O)/N=C2\C=C(Nc3ccc(C(=O)O)cc3)C(=O)c3ccccc32)cc1	.	.	8.91µM	-47.6	.	-
COc1cccc(NC(=S)N(CCC(C)C)C2CCN(C(C)=O)CC2)c1	.	.	-	-	.	-
Cc1cc(C)c2c(=O)[nH]c(SCC(=O)N(C)C)nc2n1	-	-	-	-	-	-
FC(F)(F)c1ccc(C2=Nc3ccccc3NC(c3cccs3)=N2)cc1	-	-	-	.	-	.
O=C(O)COc1ccc(-c2nc(-c3ccccc3)c(-c3ccccc3)[nH]2)cc1	.	.	?	-	.	-
SMILES	Tau fibril ThT	Tau FP inhib	G9a block	Coupling enz	Tau fluor counter	Sfp inh
COc1ccc(NC(=O)c2coc(C)c2)cc1	.	.	?	-	.	-
COc1cccc(C(=O)Nc2cc(-c3cn4cccnc4n3)ccc2C)c1	-	-	32µM	-	-	-
Cc1cc(C)c2nc(-c3ccccn3)cc(C(=O)NCCc3ccc(S(N)(=O)=O)cc3)c2c1	-	-	35µM	-	-	28µM
CCOc1ccccc1N/C(=C(/C(Cl)=C(Cl)Cl)[N+](=O)[O-])n1cncn1	?	-	28.2µM	-	-	-
c1ccc(-c2ncc3ccccn23)cc1	?	-	79µM	-	-	16µM
CCc1ccc(NCc2cc3ccc(OC)cc3n(CC(=O)Nc3ccccc3OC)c2=O)cc1	-	?	?	.	?	.
